PubChem BioAssay AID1159580 (chemical genetic matrix, 2015)
Hit rate of the full screen: of about 5,500 compounds, about 2,000 (36%) were called active. Roughly 18% stayed inconclusive and do not appear here. Rule as the data show it: active = normalized growth mostly below about 0.91 (no sharp cut-off); inconclusive = no clear call, values can overlap the other calls; inactive = mostly above about 0.92. The list shows a part of the results.

Experiment: chemical genetic growth profiling, strain panel (AID 1159580);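 also: tested at 20 µM; growth read once vehicle control cultures reached saturation at 30 °C; 1 = growth at the plate median or of vehicle wells; lower values mean less growth of the strain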
Conditions: growth OD

Measured: normalized growth

Cc1ccc(C(=O)c2ccc(CC(=O)O)n2C)cc1
inactive: S. cerevisiae deletion strains, locus YJR075W, strain HOC1, active compounds read low 1.02 | S. cerevisiae deletion strains, locus YKL009W, strain mrt4, active compounds read low 0.958 | S. cerevisiae deletion strains, locus YKL068W, active compounds read low 0.99 | S. cerevisiae deletion strains, locus YKL085W, strain MDH1 (second series), active compounds read low 0.98 | S. cerevisiae deletion strains, locus YKL085W, strain MDH1, active compounds read low 0.98 | S. cerevisiae deletion strains, locus YKL160W, strain elf1, active compounds read low 1.01 | S. cerevisiae deletion strains, locus YKL190W, strain CNB1, active compounds read low 0.996 | S. cerevisiae deletion strains, locus YKR001C, strain vps1, active compounds read low 0.946 | S. cerevisiae deletion strains, locus YKR026C, strain gcn3, active compounds read low 1.01 | S. cerevisiae deletion strains, locus YKR091W, strain srl3, active compounds read low 1 | S. cerevisiae deletion strains, locus YLL001W, strain dnm1, active compounds read low 0.981 | S. cerevisiae deletion strains, locus YLL026W, active compounds read low 1.01 | S. cerevisiae deletion strains, locus YLL041C, strain sdh2, active compounds read low 1 | S. cerevisiae deletion strains, locus YLR027C, strain aat2, active compounds read low 1.02 | S. cerevisiae deletion strains, locus YLR039C, strain RIC1, active compounds read low 0.996 | S. cerevisiae deletion strains, locus YLR058C, strain SHM2, active compounds read low 1 | S. cerevisiae deletion strains, locus YLR102C, strain apc9, active compounds read low 0.973 | S. cerevisiae deletion strains, locus YLR113W, strain HOG1, active compounds read low 0.991 | S. cerevisiae deletion strains, locus YLR221C, strain rsa3, active compounds read low 0.971 | S. cerevisiae deletion strains, locus YLR258W, strain gsy2, active compounds read low 1.01 | S. cerevisiae deletion strains, locus YLR262C, strain YPT6 (second series), active compounds read low 0.994 | S. cerevisiae deletion strains, locus YLR262C, strain YPT6, active compounds read low 1 | S. cerevisiae deletion strains, locus YLR268W, strain sec22, active compounds read low 0.918 | S. cerevisiae deletion strains, locus YLR320W, strain mms22, active compounds read low 0.958 | S. cerevisiae deletion strains, locus YLR330W, strain CHS5, active compounds read low 1 | S. cerevisiae deletion strains, locus YLR342W, strain FKS1 (second series), active compounds read low 0.997 | S. cerevisiae deletion strains, locus YLR342W, strain FKS1, active compounds read low 1.02 | S. cerevisiae deletion strains, locus YLR357W, strain rsc2, active compounds read low 1.02 | S. cerevisiae deletion strains, locus YLR370C, strain arc18, active compounds read low 1 | S. cerevisiae deletion strains, locus YLR371W, strain rom2, active compounds read low 0.978 | S. cerevisiae deletion strains, locus YLR384C, strain iki3, active compounds read low 1.01 | S. cerevisiae deletion strains, locus YLR418C, strain cdc73, active compounds read low 0.968 | S. cerevisiae deletion strains, locus YML016C, strain PPZ1, active compounds read low 1.01 | S. cerevisiae deletion strains, locus YML032C, strain rad52, active compounds read low 0.969 | S. cerevisiae deletion strains, locus YML120C, strain ndi1, active compounds read low 0.982 | S. cerevisiae deletion strains, locus YML124C, strain tub3, active compounds read low 0.981 | S. cerevisiae deletion strains, locus YMR058W, strain fet3, active compounds read low 1.02 | S. cerevisiae deletion strains, locus YMR078C, strain ctf18, active compounds read low 0.97 | S. cerevisiae deletion strains, locus YMR125W, strain sto1, active compounds read low 1.01 | S. cerevisiae deletion strains, locus YMR129W, active compounds read low 1.02 | S. cerevisiae deletion strains, locus YMR205C, strain PFK2, active compounds read low 1.01 | S. cerevisiae deletion strains, locus YMR223W, strain ubp8, active compounds read low 0.979 | S. cerevisiae deletion strains, locus YMR231W, strain pep5, active compounds read low 1.01 | S. cerevisiae deletion strains, locus YMR307W, strain GAS1, active compounds read low 0.991 | S. cerevisiae deletion strains, locus YNL067W, strain RPL9B, active compounds read low 1 | S. cerevisiae deletion strains, locus YNL071W, strain lat1, active compounds read low 1.02 | S. cerevisiae deletion strains, locus YNL153C, strain GIM3, active compounds read low 1 | S. cerevisiae deletion strains, locus YNL183C, strain NPR1, active compounds read low 0.928 | S. cerevisiae deletion strains, locus YNL209W, strain ssb2, active compounds read low 1.02 | S. cerevisiae deletion strains, locus YNL233W, strain BNI4, active compounds read low 1 | S. cerevisiae deletion strains, locus YNL248C, strain rpa49, active compounds read low 1.02 | S. cerevisiae deletion strains, locus YNL250W, strain rad50, active compounds read low 0.987 | S. cerevisiae deletion strains, locus YNL271C, strain bni1, active compounds read low 0.968 | S. cerevisiae deletion strains, locus YNL298W, strain CLA4, active compounds read low 0.95 | S. cerevisiae deletion strains, locus YNL307C, strain MCK1, active compounds read low 0.956 | S. cerevisiae deletion strains, locus YNL322C, strain KRE1 (second series), active compounds read low 1.03 | S. cerevisiae deletion strains, locus YNL322C, strain KRE1, active compounds read low 1 | S. cerevisiae deletion strains, locus YNR049C, strain mso1, active compounds read low 1 | S. cerevisiae deletion strains, locus YNR052C, strain pop2, active compounds read low 0.978 | S. cerevisiae deletion strains, locus YOL006C, strain TOP1, active compounds read low 0.969 | S. cerevisiae deletion strains, locus YOL012C, strain htz1 0.918 | S. cerevisiae deletion strains, locus YOL147C, strain pex11, active compounds read low 0.974 | S. cerevisiae deletion strains, locus YOR001W, strain rrp6, active compounds read low 0.975 | S. cerevisiae deletion strains, locus YOR061W, strain CKA2, active compounds read low 1 | S. cerevisiae deletion strains, locus YOR069W, strain VPS5, active compounds read low 0.997 | S. cerevisiae deletion strains, locus YOR070C, strain gyp1, active compounds read low 1.02 | S. cerevisiae deletion strains, locus YOR080W, strain dia2, active compounds read low 1.02 | S. cerevisiae deletion strains, locus YOR083W, strain WHI5, active compounds read low 0.974 | S. cerevisiae deletion strains, locus YOR106W, strain vam3, active compounds read low 1.04 | S. cerevisiae deletion strains, locus YOR136W, strain idh2, active compounds read low 0.989 | S. cerevisiae deletion strains, locus YOR144C, strain elg1, active compounds read low 0.979 | S. cerevisiae deletion strains, locus YOR184W, strain ser1, active compounds read low 0.956 | S. cerevisiae deletion strains, locus YOR231W, strain MKK1, active compounds read low 0.987 | S. cerevisiae deletion strains, locus YOR265W, strain rbl2, active compounds read low 1.01 | S. cerevisiae deletion strains, locus YOR270C, strain vph1, active compounds read low 0.934 | S. cerevisiae deletion strains, locus YOR290C, strain snf2, active compounds read low 1.01 | S. cerevisiae deletion strains, locus YOR316C, strain cot1, active compounds read low 0.974 | S. cerevisiae deletion strains, locus YPL051W, strain arl3, active compounds read low 1.01 | S. cerevisiae deletion strains, locus YPL055C, strain LGE1, active compounds read low 1.02 | S. cerevisiae deletion strains, locus YPL078C, strain atp4, active compounds read low 0.995 | S. cerevisiae deletion strains, locus YPL106C, strain sse1, active compounds read low 1.03 | S. cerevisiae deletion strains, locus YPL240C, strain hsp82, active compounds read low 1.03 | S. cerevisiae deletion strains, locus YPL241C, strain CIN2, active compounds read low 1 | S. cerevisiae deletion strains, locus YPL256C, strain CLN2, active compounds read low 0.969 | S. cerevisiae deletion strains, locus YPR119W, strain clb2, active compounds read low 0.975 | S. cerevisiae deletion strains, locus YPR141C, strain kar3, active compounds read low 0.985 | S. cerevisiae deletion strains, locus YPR163C, strain tif3, active compounds read low 0.984 | S. cerevisiae deletion strains, locus YPR167C, strain met16, active compounds read low 0.973 | S. cerevisiae deletion strains, strain wtn01, active compounds read low 0.973 | S. cerevisiae strains, strain wild type, active compounds read low 1
